# Source: PubChem BioAssay
# CYP2C9 act: increases human cytochrome P450 2C9 activity; P11712; recombinant CYP2C9, luciferin-H conversion, luminescence; stronger effect = higher value; factor 1 = untreated enzyme, 0 = blocked; activation factor at 5 µM; hit rate 1.4% among 96,000;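 active = activation factor of 2 or more for CYP2C9 at a 5 µM dose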;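 note: 0 = sulfaphenazole-blocked wells and 1 = vehicle-only wells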
# Target sequence (P11712 whole entry, looked up): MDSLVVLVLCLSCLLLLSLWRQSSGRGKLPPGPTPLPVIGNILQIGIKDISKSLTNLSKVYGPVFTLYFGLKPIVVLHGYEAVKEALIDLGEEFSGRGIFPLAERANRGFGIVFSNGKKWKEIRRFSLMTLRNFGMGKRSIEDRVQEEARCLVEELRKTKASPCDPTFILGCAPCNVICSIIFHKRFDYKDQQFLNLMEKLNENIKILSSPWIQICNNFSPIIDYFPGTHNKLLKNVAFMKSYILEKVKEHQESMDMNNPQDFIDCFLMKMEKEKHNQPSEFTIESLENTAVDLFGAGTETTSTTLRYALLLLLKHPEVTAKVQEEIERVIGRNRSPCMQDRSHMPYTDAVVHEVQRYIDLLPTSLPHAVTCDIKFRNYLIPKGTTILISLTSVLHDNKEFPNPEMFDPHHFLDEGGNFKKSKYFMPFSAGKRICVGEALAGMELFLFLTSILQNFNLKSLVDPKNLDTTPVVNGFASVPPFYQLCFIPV
# sEH inhibitor: soluble epoxide hydrolase (human) inhibition. AID 707. hit rate 0.34% among 91,000. P34913. recombinant human sEH enzymatic activity assay. inhibition, % at 2 µM; in the data active = inhibition above about 80%
# CYP2C9 inhib: human CYP2C9 inhibition | CYP2C9 Supersomes, luciferin-H conversion, luminescence | hit rate 20% among 96,000 | P11712 | inhibition, % at 5 µM;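 active = blocking of liver enzyme CYP2C9 beyond about 50% at 5 µM, limit read from the data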
# CYP2C19 activ: cytochrome P450 2C19 (human) activation. recombinant CYP2C19, luciferin-H EGE luminescence; stronger effect = higher value; 0 = fully inhibited enzyme, 1 = untreated enzyme. activation factor at 5 µM. 96,000 tested, under 10 active. AID 1025;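 active = activation factor of at least 2 at 5 µM in the primary screen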;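 note: 0 = wells with 2.5 mM tranylcypromine and 1 = vehicle-only wells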
# sEH activator: increases human soluble epoxide hydrolase activity. P34913. purified human sEH enzymatic activity, activator screen. activation, % at 2 µM. hit rate 0.04% among 91,000; in the data active = activation above about 37%
# CYP2C19 inh: human CYP2C19 inhibition | CYP2C19 Supersomes, luciferin-H EGE luminescence, 30 min | inhibition, % at 5 µM | hit rate 21% among 96,000 | AID 778;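 active = CYP2C19 inhibition above a set limit at 5 µM in the primary screen, cut at about 50% in these data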;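 note: plate controls were negative control wells for no effect and 2.5 mM tranylcypromine positive control for full effect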
# The depositor's hits bear a star; x = no result given. Sampled rows, rich in hits. Any-hit rate of the full collection: about 27%.
SMILES,CYP2C9 act,sEH inhibitor,CYP2C9 inhib,CYP2C19 activ,sEH activator,CYP2C19 inh
CNS(=O)(=O)c1cccc(C(=O)OCC(=O)c2cc(C)n(-c3ccc4c(c3)OCO4)c2C)c1,0.3,4,68*,0.4,-5,62*
CCC1Oc2ccccc2N(CC(=O)Nc2ccc(OC)cc2OC)C1=O (stereo not drawn),0.5,-2,45,0.6,2,45
CCCNC(=O)C(=O)NCCC1=CCCCC1,0.9,-6,10,0.5,6,54*
CCOC(=O)C1CCCN(C(=O)c2cn(C)c(=O)c3cc(OC)c(OC)cc23)C1 (stereo not drawn),x,-4,x,x,6,x
COc1ccc(CCNC(=O)c2cnccn2)cc1,0.9,-21,7,0.5,27,53*
O=[N+]([O-])c1cc(/C=N/O)ccc1Sc1ccccc1,0.3,1,67*,0.9,0,11
Clc1ccc(Cn2cc(Br)cn2)cc1Cl,0.6,4,39,0.3,0,72*
COc1ccc(CN2CCCC2C(=O)Nc2ccc(OC)c(OC)c2)cc1OC (stereo not drawn),0.5,x,50,0.5,x,54*
CNS(=O)(=O)c1ccc(OC)c(-c2nnc3c4ccccc4c(C)nn23)c1,1.1,-5,-5,1,2,-3
CCc1nn(-c2cc(Cl)ccc2OC)c2c1C(=O)CCC2,0.8,-4,16,0.7,2,34
O=C(Nc1cc(C(F)(F)F)ccc1N1CCOCC1)c1n[nH]c(=O)c2ccccc12,1.1,-9,-9,1.1,11,-6
CCN1CC=C2C(C1)C(c1ccc(Cl)s1)C(C#N)=C(N)C2(C#N)C#N (stereo not drawn),0.1,3,93*,0.3,-4,70*
COc1cc2c3nnc(-c4ccc(F)cc4)c-3cn(Cc3ccccc3)c2cc1OC,0.7,6,29,1,-7,3
COC(=O)c1cc(Br)c(=O)n(Cc2ccc3c(c2)OCO3)c1,0.2,x,80*,0.1,x,87*
Cc1cc2ccccc2n1CCNC(=O)c1cccs1,0.5,12,45,0.5,-12,53*
C=CCCC(=O)Nc1nc(C)c(-c2csc(Nc3cccc(OC)c3)n2)s1,0.5,17,49,0.9,-16,13
CC(=O)Oc1ccc(-c2csc(Nc3cccnc3)n2)cc1,1,-6,-3,0.8,9,16
O=C(COC(=O)c1ccc(F)cc1)Nc1ccccc1N1CCOCC1,x,7,x,x,-4,x
COCCn1c(SCC(=O)Nc2ccc(S(=O)(=O)N(C)C)cc2)nc2ccccc21,1.1,5,-13,1.3,-5,-28
COC(=O)c1ccsc1NC(=O)CN1CCN(Cc2ccc3c(c2)OCO3)CC1,0.4,-3,56*,0.5,6,46
COc1ccc(/C=N/NC(=O)C2CCN(c3ncc(C(F)(F)F)cc3Cl)CC2)cc1,0.9,26,12,1,-24,2
COc1ccc(CNC(=O)c2cccc3c2C(=O)N(Cc2cccnc2)C3)cc1,0.2,x,76*,0.5,x,55*
CN(C)c1nc(-c2ccccn2)nnc1-c1ccccc1,0.8,7,15,0.5,-8,51*
CCn1cc([N+](=O)[O-])c(C(=O)Nc2c(C)nn(Cc3c(F)c(F)c(F)c(F)c3F)c2C)n1,0.9,-9,7,0.9,12,8
O=C(NCc1ccccn1)c1ccc(/C=N/O)nc1,1,2,-4,1,-1,1
SMILES,CYP2C9 act,sEH inhibitor,CYP2C9 inhib,CYP2C19 activ,sEH activator,CYP2C19 inh
O=C1c2ccsc2SCCN1Cc1ccc(Cl)cc1Cl,0.7,-4,30,0.5,1,53*
O=C(Nc1ccc2c(c1)OCO2)c1cnn2c(C(F)(F)F)cc(-c3ccco3)nc12,0.8,-22,17,1,20,0
CCN1C(=O)C2(/C(=C(\O)c3ccc4c(c3)OCCO4)C(=O)C(=O)N2CCCOC)c2ccccc21 (stereo not drawn),1,-4,2,1.1,1,-12
CCN(CC)C(=O)CSc1nnc([C@H](Cc2c[nH]c3ccccc23)NC(=O)OC(C)(C)C)o1,0.4,20,62*,0.5,-18,53*
CCCc1oc(C(=O)O)cc1CN1CCOCC1,1.7,8,-69,0.7,-10,28
Cn1nnnc1CCOCCc1nnnn1C,1,-1,2,1,2,-2
CC(C)CNC(=S)NNC(=O)c1ccc(OC(F)F)cc1,0.9,8,9,0.7,-8,26
CCOC(=O)C1CCCN(C(=O)Cn2nc(CC)n3c(cc4sccc43)c2=O)C1 (stereo not drawn),0.6,x,45,0.2,x,84*
C=CCSc1nnc(-c2cc3c(C(F)(F)F)nn(C)c3s2)n1C,1.5,-4,-49,1,7,-1
Cc1cc(N2C(=O)C(=O)/C(=C(/O)c3ccc(F)cc3)C2c2ccc(Cl)cc2)no1 (stereo not drawn),0.4,6,57*,1,-7,3
COc1ccc(CCNc2nc(N3CCCCC3)nc(N3CCCCC3)n2)cc1OC,0.3,-1,72*,0.2,7,82*
COCCn1c(SCC(=O)NC(=O)NCc2ccccc2)nc2ccccc21,1.2,6,-17,0.5,-7,50
CCOc1ccc(N(CC(=O)NCc2ccccc2)S(=O)(=O)c2c(C)noc2C)cc1,0.5,11,46,0.1,-9,91*
Cc1ccc(NC(=O)c2ccc(-c3nn(C)c(=O)c4ccccc34)cc2)cc1,0.4,8,57*,0.7,-11,25
O=C(NCC(=O)N(c1ccc2c(c1)OCO2)C(C(=O)NC1CCCC1)c1cccs1)c1ccco1 (stereo not drawn),1,5,3,1,-5,3
CC(CCc1ccccc1)C(=O)NO (stereo not drawn),1.1,x,-14,0.6,x,42
C=CCn1c(SCC(=O)c2ccccc2)nnc1-c1ccc2c(c1)OCO2,0.6,8,41,0.2,-7,77*
Cc1nn(-c2ccccc2)c(C)c1/C=N\NS(=O)(=O)c1ccc(Cl)cc1,0,2,99*,0,0,98*
Cn1c(=O)c2c(nc(-n3ccnc3)n2Cc2ccc([N+](=O)[O-])cc2)n(C)c1=O,1.1,-5,-8,1,8,4
COC(=O)C1CCN(C(c2cccs2)c2sc3nc(C)nn3c2O)CC1 (stereo not drawn),1,x,-2,0.5,x,47
CC(C)(C)C(=O)Nc1nc(=S)ss1,0.1,-12,92*,0.7,12,33
CCN(CC)S(=O)(=O)c1cc(C(=O)Nc2nncs2)c(Cl)cc1Cl,0.8,56,17,1,-54,0
CC(=O)Nn1c(COc2ccccc2C)nc2ccccc2c1=O,0.2,5,77*,0.2,-6,76*
COC(=O)c1ccc(CSCC(=O)Nc2cc(OC)cc(OC)c2)o1,0.4,-11,64*,0.5,10,45
O=C(CN1CCCCC1)Nc1ccc(S(=O)(=O)N2CCOCC2)cc1,1,-1,-2,1,0,-3
Cc1ccccc1S(=O)(=O)Nc1nc2ccccc2nc1NCCO,0,-16,100*,0.8,13,19
O=S(=O)(c1ccc(-c2cn3ccccc3n2)cc1)N1CCOCC1,0.5,-16,55*,0.9,18,5
Cc1nn(C)c(C)c1/C=N/O,1.2,6,-21,1.1,-7,-14
CCC(Sc1nccn1C)C(=O)Nc1nnc(C)s1 (stereo not drawn),1.1,3,-12,1.2,-4,-16
